Common to all, as to assay: DAPPL (digital affinity profiling via proximity ligation, sequencing); 10 mM Tris-HCl pH 7.5, 50 mM NaCl, 1 mM DTT, 4% glycerol, room temperature, 30 min; GST-TFs on glutathione beads, 16-mer random dsDNA library, 0.1% formaldehyde crosslink after washing; high values mean tight binding
In assay [1] the target is T1, FLI1 (Homo sapiens, UniProt Q01543 1-452).
T1 sequence: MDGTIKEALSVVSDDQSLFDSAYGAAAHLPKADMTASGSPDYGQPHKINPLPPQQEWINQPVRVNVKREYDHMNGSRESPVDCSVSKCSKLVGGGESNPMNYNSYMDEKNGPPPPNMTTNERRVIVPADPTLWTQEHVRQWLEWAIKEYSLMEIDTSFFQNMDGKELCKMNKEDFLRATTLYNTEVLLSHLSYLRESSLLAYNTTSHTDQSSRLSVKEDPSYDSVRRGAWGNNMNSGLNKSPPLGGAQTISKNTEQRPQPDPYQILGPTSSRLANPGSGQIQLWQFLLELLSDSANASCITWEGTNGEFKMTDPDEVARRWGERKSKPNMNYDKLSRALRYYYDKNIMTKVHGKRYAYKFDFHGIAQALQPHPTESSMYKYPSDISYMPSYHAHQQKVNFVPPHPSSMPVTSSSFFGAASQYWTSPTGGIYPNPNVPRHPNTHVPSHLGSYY
The settings on record: protein: recombinant; tags: N-terminal GST; dsDNA, one strand shown. In outline:
(§1)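 Beads coated with glutathione captured GST-fused human transcription factors that had been expressed in yeast, and the factors were then given DNA barcodes and pooled with a tag-only sample. The pools were incubated with 200 nmole of a random double-stranded 16-mer DNA library in Tris/NaCl/DTT/glycerol buffer for 30 min at room temperature, washed, crosslinked with 0.1% formaldehyde and proximity-ligated with BsaI/T4 ligase at 37 °C for 1 h. PCR amplification and Illumina NextSeq500 sequencing came last. Binding signal is each hexamer's read frequency for a factor divided by its frequency for the tag-only sample.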

Assay [2] has as its target T2, ELK1 (Homo sapiens, UniProt P19419 1-428).
T2 sequence: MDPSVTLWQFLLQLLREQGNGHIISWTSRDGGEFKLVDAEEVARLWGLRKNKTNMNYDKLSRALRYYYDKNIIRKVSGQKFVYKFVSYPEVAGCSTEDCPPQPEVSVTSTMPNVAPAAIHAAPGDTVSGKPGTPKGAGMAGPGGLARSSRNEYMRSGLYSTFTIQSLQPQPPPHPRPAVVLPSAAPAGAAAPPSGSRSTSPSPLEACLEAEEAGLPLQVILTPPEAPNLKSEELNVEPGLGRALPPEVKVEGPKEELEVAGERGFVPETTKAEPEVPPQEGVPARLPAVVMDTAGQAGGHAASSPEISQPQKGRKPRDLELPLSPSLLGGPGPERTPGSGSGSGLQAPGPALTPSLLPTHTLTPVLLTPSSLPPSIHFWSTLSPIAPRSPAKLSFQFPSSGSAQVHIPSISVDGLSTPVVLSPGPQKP
The note with it: protein: recombinant; tags: N-terminal GST; dsDNA, one strand shown. In outline: as §1

Assay [3] addresses T3, GABPA (Homo sapiens, UniProt Q06546 1-454).
T3 sequence: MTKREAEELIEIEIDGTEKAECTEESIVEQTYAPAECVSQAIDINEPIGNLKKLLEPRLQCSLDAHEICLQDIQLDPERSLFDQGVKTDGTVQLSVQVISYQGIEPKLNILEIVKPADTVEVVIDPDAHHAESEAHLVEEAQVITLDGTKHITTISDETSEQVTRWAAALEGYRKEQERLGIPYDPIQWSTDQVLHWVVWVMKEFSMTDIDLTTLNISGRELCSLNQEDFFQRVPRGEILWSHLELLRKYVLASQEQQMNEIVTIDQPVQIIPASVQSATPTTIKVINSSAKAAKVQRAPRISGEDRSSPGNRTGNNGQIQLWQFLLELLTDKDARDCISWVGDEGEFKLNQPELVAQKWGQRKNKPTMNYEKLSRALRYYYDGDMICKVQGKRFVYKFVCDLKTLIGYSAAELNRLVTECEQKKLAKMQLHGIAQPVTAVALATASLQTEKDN
The settings on record: protein: recombinant; tags: N-terminal GST; dsDNA, one strand shown. In outline: as §1

For assay [4], the target named is T4, ERG (Homo sapiens, UniProt P11308 1-479).
T4 sequence: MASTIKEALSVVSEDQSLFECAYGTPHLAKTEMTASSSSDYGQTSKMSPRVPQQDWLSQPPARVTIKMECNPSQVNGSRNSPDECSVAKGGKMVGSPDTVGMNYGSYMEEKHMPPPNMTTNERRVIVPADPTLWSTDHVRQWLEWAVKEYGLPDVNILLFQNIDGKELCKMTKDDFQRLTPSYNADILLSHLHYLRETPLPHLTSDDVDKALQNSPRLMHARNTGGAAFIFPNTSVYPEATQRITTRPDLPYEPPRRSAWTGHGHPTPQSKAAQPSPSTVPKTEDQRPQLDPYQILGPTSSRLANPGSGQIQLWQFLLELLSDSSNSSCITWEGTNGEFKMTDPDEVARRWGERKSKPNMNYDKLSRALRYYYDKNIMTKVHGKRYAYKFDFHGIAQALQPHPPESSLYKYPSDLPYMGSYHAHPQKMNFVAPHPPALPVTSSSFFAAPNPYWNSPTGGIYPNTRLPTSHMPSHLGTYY
The settings on record: protein: recombinant; tags: N-terminal GST; dsDNA, one strand shown. In outline:
as §1

Assay [5] addresses ELF1 (Homo sapiens, UniProt P32519 1-619). The note with it: protein: recombinant; tags: N-terminal GST; dsDNA, one strand shown. Summed up: as §1
In assay [6] the target is T5, EHF (Homo sapiens, UniProt Q9NZC4 1-300).
T5 sequence: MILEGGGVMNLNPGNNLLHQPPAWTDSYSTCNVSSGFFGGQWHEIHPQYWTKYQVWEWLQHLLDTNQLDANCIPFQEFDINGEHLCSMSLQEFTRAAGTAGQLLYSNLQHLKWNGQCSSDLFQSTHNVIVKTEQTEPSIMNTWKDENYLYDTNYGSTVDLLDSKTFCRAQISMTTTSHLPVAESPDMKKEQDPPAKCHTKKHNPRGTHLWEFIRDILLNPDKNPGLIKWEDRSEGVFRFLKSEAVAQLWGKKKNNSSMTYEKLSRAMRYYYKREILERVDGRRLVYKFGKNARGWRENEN
The note with it: protein: recombinant; tags: N-terminal GST; dsDNA, one strand shown. Summed up: as §1

In assay [7] the target is SPI1 (Homo sapiens, UniProt P17947 1-270). The settings on record: protein: recombinant; tags: N-terminal GST; dsDNA, one strand shown. In outline:
as §1

Assay [8] deals with SPIB (Homo sapiens, UniProt Q01892 1-262). The note with it: protein: recombinant; tags: N-terminal GST; dsDNA, one strand shown. Summed up:
as §1

Assay [9] deals with T6, ELK3 (Homo sapiens, UniProt P41970 1-407).
T6 sequence: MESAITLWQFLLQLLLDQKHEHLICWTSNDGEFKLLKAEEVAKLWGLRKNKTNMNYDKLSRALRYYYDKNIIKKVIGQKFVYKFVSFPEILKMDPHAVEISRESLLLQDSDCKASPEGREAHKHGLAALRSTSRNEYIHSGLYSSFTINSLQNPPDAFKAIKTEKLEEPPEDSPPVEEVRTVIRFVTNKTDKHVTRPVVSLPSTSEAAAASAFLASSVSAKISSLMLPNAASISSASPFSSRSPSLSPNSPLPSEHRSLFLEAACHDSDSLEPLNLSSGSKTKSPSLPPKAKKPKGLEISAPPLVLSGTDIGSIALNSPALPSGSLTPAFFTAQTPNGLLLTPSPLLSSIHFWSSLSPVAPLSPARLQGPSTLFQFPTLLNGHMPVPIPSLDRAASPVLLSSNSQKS
The settings on record: protein: recombinant; tags: N-terminal GST; dsDNA, one strand shown. Summed up:
as §1

In assay [10] the target is T7, FEV (Homo sapiens, UniProt Q99581 1-238).
T7 sequence: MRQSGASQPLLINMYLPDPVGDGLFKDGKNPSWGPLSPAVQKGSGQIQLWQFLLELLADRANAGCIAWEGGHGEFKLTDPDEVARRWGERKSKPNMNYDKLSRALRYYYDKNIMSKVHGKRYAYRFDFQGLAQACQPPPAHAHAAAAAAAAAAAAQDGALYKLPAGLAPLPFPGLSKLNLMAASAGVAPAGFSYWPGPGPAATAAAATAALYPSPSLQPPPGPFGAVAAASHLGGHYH
The settings on record: protein: recombinant; tags: N-terminal GST; dsDNA, one strand shown. Summed up:
as §1

Assay [11] has as its target ETV5 (Homo sapiens, UniProt P41161 1-510). The note with it: protein: recombinant; tags: N-terminal GST; dsDNA, one strand shown. Summed up: as §1
Assay [12] deals with HSF1 (Homo sapiens, UniProt Q00613 1-529). The settings on record: protein: recombinant; tags: N-terminal GST; chain copies: 3; dsDNA, one strand shown. Summed up:
as §1

Assay [13] deals with T8, SPIC (Homo sapiens, UniProt Q8N5J4 1-248).
T8 sequence: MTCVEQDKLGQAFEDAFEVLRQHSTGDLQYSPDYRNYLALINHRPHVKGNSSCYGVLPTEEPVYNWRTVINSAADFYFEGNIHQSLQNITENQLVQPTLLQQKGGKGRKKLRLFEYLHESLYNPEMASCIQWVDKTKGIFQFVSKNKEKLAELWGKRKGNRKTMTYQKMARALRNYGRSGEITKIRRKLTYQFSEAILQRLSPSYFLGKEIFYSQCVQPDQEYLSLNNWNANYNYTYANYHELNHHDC
The settings on record: protein: recombinant; tags: N-terminal GST; dsDNA, one strand shown. In outline:
as §1

Assay [14] concerns the target ELF4 (Homo sapiens, UniProt Q99607 1-663). The settings on record: protein: recombinant; tags: N-terminal GST; dsDNA, one strand shown. Summed up: as §1
Assay [15] concerns the target T9, ELK4 (Homo sapiens, UniProt P28324-2 1-405).
T9 sequence: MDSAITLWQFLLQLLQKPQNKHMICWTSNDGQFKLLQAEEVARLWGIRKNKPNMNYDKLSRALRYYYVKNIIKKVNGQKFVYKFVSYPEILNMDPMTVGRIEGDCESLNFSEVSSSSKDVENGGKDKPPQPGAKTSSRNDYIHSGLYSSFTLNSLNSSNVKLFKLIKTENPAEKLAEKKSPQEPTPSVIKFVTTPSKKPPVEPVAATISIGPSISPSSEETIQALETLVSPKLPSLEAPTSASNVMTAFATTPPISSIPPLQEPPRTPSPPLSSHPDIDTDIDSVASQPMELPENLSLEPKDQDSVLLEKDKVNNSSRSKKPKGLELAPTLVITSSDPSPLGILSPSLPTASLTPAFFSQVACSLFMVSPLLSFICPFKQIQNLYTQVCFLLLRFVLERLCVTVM
The settings on record: protein: recombinant; tags: N-terminal GST; dsDNA, one strand shown. In outline:
as §1

Assay [16] deals with T10, ETV2 (Homo sapiens, UniProt O00321 1-342).
T10 sequence: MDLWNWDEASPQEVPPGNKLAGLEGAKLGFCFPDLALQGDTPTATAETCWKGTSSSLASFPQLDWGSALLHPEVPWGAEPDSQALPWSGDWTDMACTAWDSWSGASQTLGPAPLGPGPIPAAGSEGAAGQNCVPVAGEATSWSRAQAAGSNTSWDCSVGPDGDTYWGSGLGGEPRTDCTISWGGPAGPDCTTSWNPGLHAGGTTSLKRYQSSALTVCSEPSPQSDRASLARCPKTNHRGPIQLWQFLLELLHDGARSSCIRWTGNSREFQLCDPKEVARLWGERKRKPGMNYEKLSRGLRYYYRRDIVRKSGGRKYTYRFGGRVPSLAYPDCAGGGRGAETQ
The settings on record: protein: recombinant; tags: N-terminal GST; dsDNA, one strand shown. In outline: as §1

The target in assay [17] is T11, ELF3 (Homo sapiens, UniProt P78545 1-371).
T11 sequence: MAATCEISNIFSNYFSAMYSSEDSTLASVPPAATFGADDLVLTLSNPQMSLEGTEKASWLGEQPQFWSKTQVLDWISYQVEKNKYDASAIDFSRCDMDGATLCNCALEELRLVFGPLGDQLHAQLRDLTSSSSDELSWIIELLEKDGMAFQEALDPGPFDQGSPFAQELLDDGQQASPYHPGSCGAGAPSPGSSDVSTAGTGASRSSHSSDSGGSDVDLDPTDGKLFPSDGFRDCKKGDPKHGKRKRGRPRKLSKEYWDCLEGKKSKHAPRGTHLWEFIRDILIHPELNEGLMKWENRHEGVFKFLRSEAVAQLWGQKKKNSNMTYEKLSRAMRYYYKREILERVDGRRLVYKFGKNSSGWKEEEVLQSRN
The note with it: protein: recombinant; tags: N-terminal GST; dsDNA, one strand shown. In outline: as §1

For assay [18], the target named is CRX (Homo sapiens, UniProt O43186 1-299). The settings on record: protein: recombinant; tags: N-terminal GST; dsDNA, one strand shown. Summed up:
as §1

The target in assay [19] is ETV1 (Homo sapiens, UniProt P50549 1-477). The note with it: protein: recombinant; tags: N-terminal GST; dsDNA, one strand shown. Summed up:
as §1

Sequence of ELF4 (Q99607 whole entry): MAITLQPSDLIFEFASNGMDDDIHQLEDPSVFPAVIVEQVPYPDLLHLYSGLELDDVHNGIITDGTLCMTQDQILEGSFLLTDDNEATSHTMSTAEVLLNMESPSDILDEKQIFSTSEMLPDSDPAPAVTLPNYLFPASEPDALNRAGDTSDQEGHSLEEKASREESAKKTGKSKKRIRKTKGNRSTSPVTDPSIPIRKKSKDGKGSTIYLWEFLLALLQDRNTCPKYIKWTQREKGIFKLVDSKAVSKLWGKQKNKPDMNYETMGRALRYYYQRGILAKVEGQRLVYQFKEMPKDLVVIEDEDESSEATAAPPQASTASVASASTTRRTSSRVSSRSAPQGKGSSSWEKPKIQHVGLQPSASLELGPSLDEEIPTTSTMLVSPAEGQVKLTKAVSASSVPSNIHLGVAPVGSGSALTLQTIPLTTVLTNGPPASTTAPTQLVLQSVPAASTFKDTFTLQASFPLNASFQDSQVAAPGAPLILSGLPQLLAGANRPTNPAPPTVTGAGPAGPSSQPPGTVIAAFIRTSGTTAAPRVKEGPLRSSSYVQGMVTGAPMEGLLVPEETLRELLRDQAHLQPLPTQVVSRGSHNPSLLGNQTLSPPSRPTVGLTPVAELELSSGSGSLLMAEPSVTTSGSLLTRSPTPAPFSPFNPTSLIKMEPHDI
Sequence of ELF1 (P32519 whole entry): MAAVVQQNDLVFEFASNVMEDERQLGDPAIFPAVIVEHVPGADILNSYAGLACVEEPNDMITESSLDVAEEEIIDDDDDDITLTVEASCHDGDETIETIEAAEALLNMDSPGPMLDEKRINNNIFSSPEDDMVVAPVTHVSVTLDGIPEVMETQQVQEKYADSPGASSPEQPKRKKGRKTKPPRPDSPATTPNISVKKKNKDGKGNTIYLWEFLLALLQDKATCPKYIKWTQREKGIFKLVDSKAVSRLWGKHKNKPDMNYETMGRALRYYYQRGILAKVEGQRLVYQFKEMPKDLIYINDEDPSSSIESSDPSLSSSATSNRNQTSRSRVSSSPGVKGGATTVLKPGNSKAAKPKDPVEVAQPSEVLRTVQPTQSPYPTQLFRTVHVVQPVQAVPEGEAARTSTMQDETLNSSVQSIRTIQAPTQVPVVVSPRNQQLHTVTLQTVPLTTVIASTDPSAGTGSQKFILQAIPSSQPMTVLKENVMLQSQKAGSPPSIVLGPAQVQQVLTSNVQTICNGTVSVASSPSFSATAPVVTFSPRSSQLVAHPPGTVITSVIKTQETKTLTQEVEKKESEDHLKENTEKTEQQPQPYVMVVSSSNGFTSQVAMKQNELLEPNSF
Sequence of ETV1 (P50549 whole entry): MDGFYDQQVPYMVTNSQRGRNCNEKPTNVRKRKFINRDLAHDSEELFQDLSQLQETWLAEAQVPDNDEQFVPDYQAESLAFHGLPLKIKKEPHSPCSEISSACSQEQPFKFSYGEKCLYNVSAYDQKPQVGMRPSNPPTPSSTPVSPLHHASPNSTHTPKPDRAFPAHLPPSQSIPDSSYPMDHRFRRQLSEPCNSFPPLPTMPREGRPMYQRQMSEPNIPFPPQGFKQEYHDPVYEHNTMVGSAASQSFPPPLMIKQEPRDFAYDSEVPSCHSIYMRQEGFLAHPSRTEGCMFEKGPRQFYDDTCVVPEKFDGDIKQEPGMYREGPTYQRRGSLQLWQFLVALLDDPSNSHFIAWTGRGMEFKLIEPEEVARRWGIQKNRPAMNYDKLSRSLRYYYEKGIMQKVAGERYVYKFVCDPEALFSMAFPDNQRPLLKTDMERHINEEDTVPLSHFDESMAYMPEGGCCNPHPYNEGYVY
Sequence of CRX (O43186 whole entry): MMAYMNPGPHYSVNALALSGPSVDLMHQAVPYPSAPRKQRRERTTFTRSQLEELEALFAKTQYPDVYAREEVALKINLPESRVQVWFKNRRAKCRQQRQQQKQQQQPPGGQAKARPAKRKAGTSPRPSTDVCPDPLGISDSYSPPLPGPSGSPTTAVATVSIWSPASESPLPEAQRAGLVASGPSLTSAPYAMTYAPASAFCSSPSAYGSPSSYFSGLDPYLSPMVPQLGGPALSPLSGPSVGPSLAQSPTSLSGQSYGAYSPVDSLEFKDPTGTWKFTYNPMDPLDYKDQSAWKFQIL
Sequence of ETV5 (P41161 whole entry): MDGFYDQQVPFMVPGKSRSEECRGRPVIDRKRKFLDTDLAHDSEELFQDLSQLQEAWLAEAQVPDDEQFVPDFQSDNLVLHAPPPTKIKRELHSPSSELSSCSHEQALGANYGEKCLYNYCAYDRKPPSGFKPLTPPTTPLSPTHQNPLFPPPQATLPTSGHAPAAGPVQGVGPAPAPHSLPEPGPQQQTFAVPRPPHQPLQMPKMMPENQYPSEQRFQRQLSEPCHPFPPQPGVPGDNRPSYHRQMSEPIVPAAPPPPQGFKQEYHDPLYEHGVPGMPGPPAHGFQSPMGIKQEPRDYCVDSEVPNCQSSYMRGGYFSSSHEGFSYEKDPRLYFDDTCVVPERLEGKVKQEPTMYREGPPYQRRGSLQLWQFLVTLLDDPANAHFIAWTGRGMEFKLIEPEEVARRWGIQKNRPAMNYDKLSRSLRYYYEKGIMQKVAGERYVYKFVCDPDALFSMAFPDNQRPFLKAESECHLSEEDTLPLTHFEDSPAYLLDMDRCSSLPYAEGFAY
Sequence of HSF1 (Q00613 whole entry): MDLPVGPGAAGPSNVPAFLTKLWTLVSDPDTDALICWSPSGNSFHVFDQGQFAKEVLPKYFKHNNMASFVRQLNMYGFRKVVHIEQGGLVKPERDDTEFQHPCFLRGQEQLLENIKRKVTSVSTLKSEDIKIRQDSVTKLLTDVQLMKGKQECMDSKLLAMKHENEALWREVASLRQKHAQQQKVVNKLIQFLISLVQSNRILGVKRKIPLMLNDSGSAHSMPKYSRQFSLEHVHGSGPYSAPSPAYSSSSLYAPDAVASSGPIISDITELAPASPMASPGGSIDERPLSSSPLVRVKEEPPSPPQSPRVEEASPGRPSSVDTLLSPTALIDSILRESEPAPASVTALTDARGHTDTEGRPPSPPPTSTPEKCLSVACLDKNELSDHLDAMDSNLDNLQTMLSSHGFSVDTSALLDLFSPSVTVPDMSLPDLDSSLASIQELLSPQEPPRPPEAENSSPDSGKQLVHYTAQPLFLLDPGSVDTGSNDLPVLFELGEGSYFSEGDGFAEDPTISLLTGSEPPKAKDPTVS
Sequence of SPIB (Q01892 whole entry): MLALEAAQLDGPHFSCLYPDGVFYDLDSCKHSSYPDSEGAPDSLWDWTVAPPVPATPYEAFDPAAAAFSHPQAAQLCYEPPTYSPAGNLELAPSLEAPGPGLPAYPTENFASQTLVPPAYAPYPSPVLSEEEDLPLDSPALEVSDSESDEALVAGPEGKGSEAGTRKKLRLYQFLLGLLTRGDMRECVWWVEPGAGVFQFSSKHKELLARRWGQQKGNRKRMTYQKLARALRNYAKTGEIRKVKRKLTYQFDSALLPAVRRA

With GACCTA, the binding signal is 1.18 fold enrichment (6-mer frequency, TF over GST control) in assay [1]; 1.07 fold enrichment (6-mer frequency, TF over GST control) in [2]; 1.17 fold enrichment (6-mer frequency, TF over GST control) in assay [3]; 1.11 fold enrichment (6-mer frequency, TF over GST control) in assay [4]; 1.21 fold enrichment (6-mer frequency, TF over GST control) in assay [5]; 1.15 fold enrichment (6-mer frequency, TF over GST control) in assay [6]. Also, the binding signal was 1.02 fold enrichment (6-mer frequency, TF over GST control) in assay [7]; 1.08 fold enrichment (6-mer frequency, TF over GST control) in assay [8]; 1.21 fold enrichment (6-mer frequency, TF over GST control) in assay [9]; 1.17 fold enrichment (6-mer frequency, TF over GST control) in assay [10]; 1.2 fold enrichment (6-mer frequency, TF over GST control) in [11]; 1.06 fold enrichment (6-mer frequency, TF over GST control) in assay [12]. Further, the binding signal was 1.18 fold enrichment (6-mer frequency, TF over GST control) in assay [13]; 1.24 fold enrichment (6-mer frequency, TF over GST control) in assay [14]; 1.14 fold enrichment (6-mer frequency, TF over GST control) in assay [15]; 1.26 fold enrichment (6-mer frequency, TF over GST control) in assay [16]; 1.06 fold enrichment (6-mer frequency, TF over GST control) in [17]; 1.07 fold enrichment (6-mer frequency, TF over GST control) in [18]. Further, the binding signal in assay [19] is 1.16 fold enrichment (6-mer frequency, TF over GST control).

The record behind these values is paper PMC7862700, “An all-to-all approach to the identification of sequence-specific readers for epigenetic DNA modifications on cytosine”.
